What was measured:
Conditions in all cases: Compound Concentration (nM):1000
[1] = test system: TXK
[2] = test system: TYK2(JH1domain-catalytic)
[3] = test system: TYK2(JH2domain-pseudokinase)
[4] = test system: TYRO3
[5] = test system: ULK1
[6] = test system: ULK2
[7] = test system: ULK3
[8] = test system: T1, VEGFR2
T1 construct: gene KDR

[9] = test system: T2, VPS34
T2 construct: gene PIK3C3

[10] = test system: VRK2
[11] = test system: WEE1
[12] = test system: WEE2
[13] = test system: WNK1
[14] = test system: WNK2
[15] = test system: WNK3
[16] = test system: WNK4
[17] = test system: T3, YANK1
T3 construct: gene STK32A

[18] = test system: T4, YANK2
T4 construct: gene STK32B

[19] = test system: T5, YANK3
T5 construct: gene STK32C

[20] = test system: T6, YES
T6 construct: gene YES1
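Further: KINOMEscan scanMAX binding as percent activity remaining versus control; lower means stronger binding.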

Row | Compound | Percent Control [1] | Percent Control [2] | Percent Control [3] | Percent Control [4] | Percent Control [5] | Percent Control [6] | Percent Control [7] | Percent Control [8] | Percent Control [9] | Percent Control [10] | Percent Control [11] | Percent Control [12] | Percent Control [13] | Percent Control [14] | Percent Control [15] | Percent Control [16] | Percent Control [17] | Percent Control [18] | Percent Control [19] | Percent Control [20]
1 | NS(=O)(=O)c1ccc(N/N=C2\C(=O)Nc3ccc(C(=O)NCc4ccncc4)cc32)cc1 [GW300657X] | 100% | 70% | 31% | 80% | 15% | 26% | 31% | 84% | 71% | 74% | 93% | 59% | 92% | 78% | 95% | 73% | 100% | 100% | 100% | 100%
2 | COc1cc(/C=N/Nc2ncnc3[nH]ncc23)ccc1O [GW578748X] | 83% | 43% | 0.2% | 99% | 48% | 43% | 6.1% | 52% | 87% | 100% | 100% | 80% | 100% | 70% | 64% | 100% | 100% | 100% | 100% | 87%
3 | NS(=O)(=O)c1ccc(N/N=C2\C(=O)Nc3ccc(Cl)cc32)cc1 [GW280670X] | 100% | 98% | 100% | 100% | 100% | 100% | 100% | 52% | 100% | 100% | 100% | 100% | 99% | 100% | 100% | 100% | 100% | 100% | 100% | 100%
4 | CN(C)c1cc2c(Nc3ccc4c(cnn4Cc4ccccc4)c3)ncnc2cn1 [GW282974X] | 89% | 100% | 100% | 100% |  | 85% | 91% | 94% | 78% | 81% | 83% | 72% | 100% | 100% | 100% | 91% | 100% | 100% | 100% | 67%
5 | Nc1ncnc2occ(-c3ccc(NC(=O)Nc4cc(C(F)(F)F)ccc4F)cc3)c12 [GW770249X] | 100% | 100% | 100% | 100% | 100% | 93% | 100% | 0.9% | 100% | 100% | 100% | 100% | 96% | 100% | 100% | 100% | 99% | 100% | 100% | 98%
6 | Cl.O=C(Nc1ccc(Oc2ccc3[nH]c(NC(=O)c4ccco4)nc3c2)cc1)Nc1cc(C(F)(F)F)ccc1F [GW683134A] | 80% | 100% | 100% | 71% | 100% | 89% | 62% | 20% | 100% | 100% | 100% | 100% | 90% | 100% | 100% | 100% | 82% | 100% | 100% | 61%
7 | Cl.O=C(Nc1ccc(Oc2ccc3[nH]c(NC(=O)c4ccccc4)nc3c2)cc1)Nc1cc(C(F)(F)F)ccc1F [GW709042A] | 97% | 100% | 100% | 94% | 100% | 100% | 100% | 49% | 100% | 100% | 100% | 100% | 91% | 100% | 88% | 100% | 88% | 100% | 100% | 100%
8 | COc1ccc2cc(-c3c(-c4ccncc4)nc(-c4ccc(S(C)(=O)=O)cc4C)n3C)ccc2c1 [SB-633825] | 90% | 73% | 100% | 72% | 72% | 88% | 73% | 49% | 86% | 58% | 86% | 53% | 97% | 78% | 92% | 72% | 41% | 26% | 70% | 46%
9 | COc1ccccc1-c1cc(/C=C2\C(=O)Nc3ncc(Br)cc32)cc(Br)c1O [GW442130X] | 100% | 76% | 100% | 100% | 85% | 100% | 78% | 100% | 77% | 89% | 100% | 100% | 100% | 100% | 98% | 100% | 92% | 94% | 100% | 100%
10 | CCS(=O)(=O)c1ccc(OC)c(Nc2ncc(-c3cccc(F)c3)o2)c1 [GW621970X] | 42% | 100% | 100% | 73% | 88% | 95% | 100% | 2.4% | 100% | 93% | 100% | 100% | 90% | 100% | 97% | 100% | 100% | 100% | 100% | 43%
11 | COc1ccc2c(-c3ccnc(Nc4cccc(OC(F)(F)F)c4)n3)cnn2n1 [GW810372X] | 67% | 98% | 75% | 100% | 100% | 100% | 100% | 73% | 29% | 95% | 100% | 100% | 100% | 61% | 90% | 100% | 100% | 100% | 100% | 100%
12 | CCS(=O)(=O)c1ccc(OC)c(Nc2ncc(-c3cccc(OC)c3)o2)c1 [GW580509X] | 74% | 100% | 100% | 100% | 87% | 80% | 99% | 23% | 100% | 100% | 100% | 100% | 99% | 100% | 100% | 100% | 100% | 100% | 100% | 74%
13 | C[C@@H](Oc1cc(-n2cnc3ccc(OC4CCN(C)CC4)cc32)sc1C(N)=O)c1ccccc1Cl [GSK579289A] | 60% | 100% | 93% | 92% | 71% | 44% | 100% | 64% | 29% | 95% | 40% | 87% | 32% | 7.1% | 26% | 2.7% | 77% | 100% | 100% | 87%
14 | COc1cc(C)c(N(C)C(=O)CN(C)C)cc1Nc1nc(Nc2cccc(F)c2C(N)=O)c2cc[nH]c2n1 [GSK2219385] | 90% | 100% | 100% | 100% | 72% | 80% | 100% | 100% | 82% | 62% | 100% | 90% | 100% | 100% | 100% | 81% | 87% | 100% | 85% | 96%
15 | COc1cccc(-c2c[nH]c3c(N/N=C/c4ccncc4)ncnc23)c1 [GW814408X] | 100% | 19% | 0.1% | 100% | 100% | 91% | 68% | 61% | 65% | 100% | 100% | 98% | 96% | 75% | 99% | 100% | 90% | 100% | 100% | 61%
16 | Cl.O=S1CCN(Cc2ccc(-c3ccc4ncnc(Nc5ccc(OCc6ccccc6)c(F)c5)c4c3)o2)CC1 [GW576924A] | 100% | 100% | 100% | 100% | 90% | 100% | 94% | 97% | 100% | 100% | 100% | 100% | 100% | 100% | 100% | 100% | 100% | 100% | 100% | 100%
17 | COc1ccc2[nH]c3c4[nH]c5ccc(OC)cc5c4c4c(c3c2c1)C(=O)NC4=O [GW296115X] | 100% | 87% | 84% | 71% | 100% | 87% | 43% | 59% | 80% | 98% | 53% | 87% | 91% | 66% | 92% | 88% | 69% | 97% | 84% | 73%
18 | Cc1cc(O)cc(C)c1/C=C/c1cncc(C(N)=O)c1 [GW435821X] | 100% | 100% | 90% | 100% | 100% | 97% | 98% | 87% | 100% | 100% | 100% | 100% | 100% | 100% | 93% | 100% | 100% | 100% | 100% | 100%
19 | CCn1c(-c2nonc2N)nc2c(C#CC(C)(C)O)nc(OCCNC)cc21.Cl [GSK949675] | 100% | 95% | 95% | 100% | 88% | 100% | 94% | 83% | 100% | 67% | 92% | 100% | 100% | 100% | 100% | 51% | 87% | 89% | 100% | 100%
20 | COc1cc2ncnc(Nc3ccc4c(cnn4Cc4ccccc4)c3)c2cc1OC.Cl [GW282449A] | 100% | 100% | 100% | 51% | 74% | 100% | 100% | 79% | 100% | 100% | 100% | 100% | 94% | 100% | 100% | 100% | 100% | 100% | 100% | 67%
